Measured values reported in PubChem BioAssay.
Active and inactive are the calls of the source.

What was measured:
[1] = system: Plasmodium falciparum Sir2 (PF13_0152, Sir2A); experiment: pfSir2 binders on small-molecule microarrays, primary screen, biochemical, small-molecule microarray, 635 nm fluorescence (AID 1098); settings: small-molecule microarray binding, fluorescence 635 nm; higher = more signal;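 note: score merges spot fluorescence intensity with its signal-to-noise ratio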
[2] = small-molecule microarray binders of probe aDKK1, primary screen, biochemical, biotinylated probe, 635/667 nm fluorescence (AID 1099); settings: higher = more signal;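 note: score merges 667nm spot fluorescence with signal to noise across triplicate slides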
[3] = small-molecule microarray binders of probe aCHRDL2, primary screen, biochemical, biotinylated probe, 635/667 nm fluorescence (AID 1100); settings: higher = more signal
[4] = splicing luciferase reporter signal modulators, primary screen, spliceosome inhibition project, cell-based, HEK293, splice +/- reporter (AID 1101); settings: luminescence, 24 h, higher = more signal, called active from +8 up or from −8 down;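 note: HEK293 cells carrying a splicing-competent luciferase reporter gene; test concentration not given here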
[5] = target: Fibroblast growth factor 10 (Homo sapiens) (UniProt O15520); experiment: FGF10 binders on small-molecule microarrays, primary screen, biochemical, small-molecule microarray, 635 nm fluorescence (AID 1102); settings: FGF10 binding, fluorescence 635 nm, higher = more signal
Chain of Fibroblast growth factor 10 (Homo sapiens) (O15520 whole entry, looked up): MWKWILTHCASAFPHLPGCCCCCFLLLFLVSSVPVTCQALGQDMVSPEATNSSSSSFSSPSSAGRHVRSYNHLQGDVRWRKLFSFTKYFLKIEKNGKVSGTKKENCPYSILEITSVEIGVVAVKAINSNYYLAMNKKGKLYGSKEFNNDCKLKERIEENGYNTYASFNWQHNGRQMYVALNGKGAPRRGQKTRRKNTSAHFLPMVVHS

[6] = system: glycogen synthase kinase-3 (GSK3A per assay name; protocol says GSK3B); experiment: GSK3 binders on small-molecule microarrays, primary screen, biochemical, small-molecule microarray, 635 nm fluorescence, GSK3A (AID 1103); settings: small-molecule microarray binding, fluorescence 635 nm; higher = more signal; note: the record names both GSK3A and GSK3B
[7] = target: Epidermal growth factor receptor (Homo sapiens) (UniProt P00533); experiment: EGFR binders on small-molecule microarrays, primary screen, biochemical, small-molecule microarray, 635 nm fluorescence (AID 1104); settings: EGFR binding, higher = more signal;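 note: score merges 667 nm emission intensity with spot signal to noise over triplicate slides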
Chain of Epidermal growth factor receptor (Homo sapiens) (P00533 whole entry, looked up): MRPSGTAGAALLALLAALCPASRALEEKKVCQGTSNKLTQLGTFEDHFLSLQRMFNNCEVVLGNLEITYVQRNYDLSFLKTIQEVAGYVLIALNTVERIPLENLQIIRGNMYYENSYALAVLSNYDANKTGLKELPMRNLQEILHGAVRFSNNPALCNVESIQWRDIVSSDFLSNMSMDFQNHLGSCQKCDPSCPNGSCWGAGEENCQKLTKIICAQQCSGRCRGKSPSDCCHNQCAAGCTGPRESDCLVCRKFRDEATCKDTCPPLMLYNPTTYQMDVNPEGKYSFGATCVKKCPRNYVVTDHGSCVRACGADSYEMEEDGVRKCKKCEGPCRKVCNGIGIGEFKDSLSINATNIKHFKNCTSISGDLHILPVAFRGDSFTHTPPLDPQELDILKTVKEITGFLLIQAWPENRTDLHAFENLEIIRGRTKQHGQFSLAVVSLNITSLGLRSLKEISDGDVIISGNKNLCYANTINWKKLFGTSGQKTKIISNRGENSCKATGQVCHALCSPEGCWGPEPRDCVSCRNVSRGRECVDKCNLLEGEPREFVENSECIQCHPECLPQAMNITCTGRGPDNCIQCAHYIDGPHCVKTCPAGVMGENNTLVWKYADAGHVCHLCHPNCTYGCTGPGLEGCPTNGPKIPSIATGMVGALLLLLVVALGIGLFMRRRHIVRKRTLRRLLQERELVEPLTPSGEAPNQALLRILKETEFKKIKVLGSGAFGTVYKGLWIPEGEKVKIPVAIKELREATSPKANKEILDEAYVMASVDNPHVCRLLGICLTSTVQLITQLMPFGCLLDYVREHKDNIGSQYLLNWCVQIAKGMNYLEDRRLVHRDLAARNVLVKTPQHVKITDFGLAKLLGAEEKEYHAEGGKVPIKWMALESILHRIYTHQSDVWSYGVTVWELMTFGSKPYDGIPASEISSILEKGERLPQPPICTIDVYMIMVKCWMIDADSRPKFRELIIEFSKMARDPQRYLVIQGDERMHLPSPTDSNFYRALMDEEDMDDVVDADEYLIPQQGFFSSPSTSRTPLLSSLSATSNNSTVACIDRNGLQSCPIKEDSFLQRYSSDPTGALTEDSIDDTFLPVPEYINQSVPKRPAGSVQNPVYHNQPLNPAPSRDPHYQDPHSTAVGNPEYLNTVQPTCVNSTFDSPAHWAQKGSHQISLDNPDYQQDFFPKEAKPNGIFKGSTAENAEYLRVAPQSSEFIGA

[8] = target: Follistatin-related protein 3 (Homo sapiens) (UniProt O95633); experiment: FSTL3 binders on small-molecule microarrays, primary screen, biochemical, small-molecule microarray, 635 nm fluorescence (AID 1105); settings: FSTL3 binding, higher = more signal;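 note: score merges emission near 667 nm and signal to noise per printed spot across three slides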
Chain of Follistatin-related protein 3 (Homo sapiens) (O95633 whole entry, looked up): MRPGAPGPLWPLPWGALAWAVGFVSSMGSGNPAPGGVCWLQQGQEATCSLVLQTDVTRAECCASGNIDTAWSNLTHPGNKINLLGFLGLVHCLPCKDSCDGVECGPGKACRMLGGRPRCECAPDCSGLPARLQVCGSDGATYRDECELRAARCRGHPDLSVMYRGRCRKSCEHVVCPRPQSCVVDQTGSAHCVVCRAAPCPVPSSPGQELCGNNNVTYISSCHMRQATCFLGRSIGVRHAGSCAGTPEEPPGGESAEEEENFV

[9] = target: Dickkopf-related protein 1 (Homo sapiens) (UniProt O94907); experiment: DKK1 binders on small-molecule microarrays, primary screen, biochemical, small-molecule microarray, 635 nm fluorescence scan (AID 1106); settings: DKK1 binding, higher = more signal;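 note: score merges emission near 667 nm with signal to noise over three replicate slides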
Chain of Dickkopf-related protein 1 (Homo sapiens) (O94907 whole entry, looked up): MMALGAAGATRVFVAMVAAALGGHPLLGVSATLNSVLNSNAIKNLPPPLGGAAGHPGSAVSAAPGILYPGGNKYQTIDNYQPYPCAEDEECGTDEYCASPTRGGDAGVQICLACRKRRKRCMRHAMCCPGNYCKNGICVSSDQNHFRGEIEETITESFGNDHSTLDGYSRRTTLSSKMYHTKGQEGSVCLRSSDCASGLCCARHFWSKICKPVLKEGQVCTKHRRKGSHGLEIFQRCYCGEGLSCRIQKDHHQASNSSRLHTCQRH

[10] = system: Inhibin beta A chain (activin A); experiment: INHBA (activin A) binders on microarrays, primary screen, biochemical, small-molecule microarray, 635 nm fluorescence scan (AID 1107); settings: small-molecule microarray binding, higher = more signal;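 note: mouse activin A protein probed at 4.33 µg/mL on printed slides; score merges bound-protein fluorescence near 667 nm with spot signal-to-noise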
[11] = system: Human papillomavirus type 1a protein E7 (residues 44-93); experiment: HPV1a E7 fragment binders on microarrays, primary screen, biochemical, small-molecule microarray, residues 44-93, 635 nm fluorescence (AID 1108); settings: small-molecule microarray binding, fluorescence 635 nm; higher = more signal;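 note: E7 fragment applied at 1 µg/mL in TBST for 1 h at 4 C; score combines spot fluorescence with its signal to noise ratio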
[12] = modulators of HCV replicon luciferase signal, primary screen, HCV replication inhibitor project, Huh7 cells, luciferase reporter (AID 1109); settings: 48 h, higher = more signal;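 note: huh7 hepatoma cells harbouring a luciferase neomycin HCV replicon reporter; luciferase luminescence as measure of HCV replicon replication; test concentration not given here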
[13] = target: Left-right determination factor 2 (Homo sapiens) (UniProt O00292); experiment: LEFTY2 binders on small-molecule microarrays, primary screen, biochemical, small-molecule microarray, 635 nm fluorescence scan (AID 1110); settings: LEFTY2 binding, higher = more signal
Chain of Left-right determination factor 2 (Homo sapiens) (O00292 whole entry, looked up): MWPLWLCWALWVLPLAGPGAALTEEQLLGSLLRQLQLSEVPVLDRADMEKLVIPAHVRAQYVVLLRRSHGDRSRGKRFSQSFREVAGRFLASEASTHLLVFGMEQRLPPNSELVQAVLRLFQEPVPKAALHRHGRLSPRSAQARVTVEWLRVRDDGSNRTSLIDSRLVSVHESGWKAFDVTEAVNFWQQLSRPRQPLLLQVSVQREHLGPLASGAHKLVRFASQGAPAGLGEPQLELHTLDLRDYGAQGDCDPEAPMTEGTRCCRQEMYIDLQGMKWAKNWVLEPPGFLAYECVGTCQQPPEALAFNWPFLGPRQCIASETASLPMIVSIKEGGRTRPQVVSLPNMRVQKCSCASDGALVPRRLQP

[14] = target: Calmodulin-1 (Homo sapiens) (UniProt P0DP23); experiment: CALM1 binders on microarrays, EGTA buffer, profiling panel, biochemical, small-molecule microarray, Cy5-labelled CALM1 (AID 1111); settings: Cy5-CALM1 binding fluorescence, higher = more signal;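 note: labelled calmodulin applied in Tris saline Tween buffer holding calcium plus EGTA and DTT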
[15] = target: Calmodulin-1 (Homo sapiens) (UniProt P0DP23); experiment: calcium-bound CALM1 binders on microarrays, profiling panel, artefact control for SMM control-protein annotation, biochemical, small-molecule microarray, Cy5-labelled CALM1, plus calcium (AID 1112); settings: Cy5-CALM1 binding fluorescence, higher = more signal;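 note: score merges spot fluorescence with signal to noise from triplicate slides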
[16] = small-molecule microarray binders of probe aWnt5a, primary screen, biochemical, biotinylated probe, 635/667 nm fluorescence (AID 1113); settings: higher = more signal;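 note: score merges 667 nm fluorescence intensity with signal-to-noise per printed feature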
[17] = small-molecule microarray binders of probe aShh, primary screen, biochemical, biotinylated probe, 635/667 nm fluorescence (AID 1114); settings: higher = more signal;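 note: probe is biotin-labelled aShh protein from a stem cell growth factor screen; measures binding of labelled protein to compounds printed on the slide; score merges feature fluorescence at 667 nm with signal-to-noise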
[18] = small-molecule microarray binders of probe aNog, primary screen, biochemical, biotinylated probe, 635/667 nm fluorescence (AID 1115); settings: higher = more signal;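 note: probe is biotinylated aNog protein used at 0.15 µg/mL for 1 h at 4 C; z-score combines 667 nm fluorescence of each spot with its signal to noise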
[19] = target: Torsin-1A-interacting protein 1 (Homo sapiens) (UniProt Q5JTV8); experiment: LAP1 binders from COS7 cell lysate, primary screen, small-molecule microarray, 635/667 nm fluorescence (AID 1116); settings: COS7-hLAP1 lysate binding, 635 nm fluorescence, higher = more signal
Chain of Torsin-1A-interacting protein 1 (Homo sapiens) (Q5JTV8 whole entry, looked up): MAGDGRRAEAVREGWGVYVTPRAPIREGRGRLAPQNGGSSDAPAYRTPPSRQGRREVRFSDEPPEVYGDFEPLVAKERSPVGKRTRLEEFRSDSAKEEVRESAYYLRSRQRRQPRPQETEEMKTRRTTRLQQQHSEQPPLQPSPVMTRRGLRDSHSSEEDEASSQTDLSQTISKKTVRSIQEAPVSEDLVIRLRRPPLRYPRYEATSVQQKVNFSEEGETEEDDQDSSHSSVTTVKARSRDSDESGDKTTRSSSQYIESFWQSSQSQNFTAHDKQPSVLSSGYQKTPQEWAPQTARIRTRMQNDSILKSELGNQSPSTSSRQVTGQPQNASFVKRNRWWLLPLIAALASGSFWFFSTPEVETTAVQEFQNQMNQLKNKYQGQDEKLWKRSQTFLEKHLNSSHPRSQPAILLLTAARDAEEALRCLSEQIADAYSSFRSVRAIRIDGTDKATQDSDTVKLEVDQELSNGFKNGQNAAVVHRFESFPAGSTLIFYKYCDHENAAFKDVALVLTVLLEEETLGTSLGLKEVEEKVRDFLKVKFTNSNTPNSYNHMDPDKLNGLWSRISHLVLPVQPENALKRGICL

[20] = target: Alpha-bungarotoxin (Bungarus multicinctus) (UniProt P60615); experiment: alpha-bungarotoxin binders on microarray, profiling panel, artefact control for SMM control protein annotation, biochemical, small-molecule microarray, Alexa647 label, 635/667 nm fluorescence (AID 1117); settings: alpha-BTX-A647 binding fluorescence, higher = more signal
Chain of Alpha-bungarotoxin (Bungarus multicinctus) (P60615 whole entry, looked up): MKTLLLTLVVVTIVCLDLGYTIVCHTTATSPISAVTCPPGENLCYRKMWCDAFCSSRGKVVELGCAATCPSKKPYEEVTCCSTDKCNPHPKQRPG

SMILES	composite z-score [1]	composite z-score [2]	composite z-score [3]	z-score [4]	composite z-score [5]	composite z-score [6]	composite z-score [7]	composite z-score [8]	composite z-score [9]	composite z-score [10]	composite z-score [11]	z-score [12]	composite z-score [13]	composite z-score [14]	composite z-score [15]	composite z-score [16]	composite z-score [17]	composite z-score [18]	composite z-score [19]	composite z-score [20]
COCCOC(=O)N1C(=O)[C@@]2(c3cc(C#CC4=CCCCC4)ccc31)[C@H](c1ccc(O)cc1)N1[C@H](c3ccccc3)[C@H](c3ccccc3)OC(=O)[C@H]1[C@@H]2C(=O)N1CCCCCCC1	0.84	0.854	0.842	-0.476 (inactive)	0.603	1.3	0.405	1.24	0.948	1.6	1.29	-0.387	0.8	1.11	0.716	-0.0732	0.332	0.512	0.691	1.69
CO[C@H]1COC(=O)[C@H](C)NC(=O)CC=C[C@@H](C)[C@H](NS(=O)(=O)c2ccc(C)cc2)COC(=O)[C@@H](OCc2ccccc2)C=C[C@@H]1C	-0.189	-0.667	-0.97	-0.138 (inactive)	0.0808	0.258	0.286	0.512	1.37	0.51	-0.117	-0.179	0.449	-0.967	-1.02	-0.248	-0.167	-0.173	-0.141	-0.606
COc1cc2c(cc1OC)CN(C(=O)[C@H]1[C@@H]3C(=O)O[C@@H](c4ccccc4)[C@@H](c4ccccc4)N3[C@@H](c3ccccc3OCCO)[C@]13C(=O)Nc1ccc(C#CC4(O)CCCCCC4)cc13)CC2	1.6	0.329	0.453	-1.16 (inactive)	1.06	1.3	0.525	0.564	0.693	0.113	-0.178	-2.36	0.519	1.16	-0.407	0.0676	0.0684	-0.356	1.02	1.83
COc1cc(Cc2cc3c(c(CCc4ccccc4)n2)[Si](C(C)C)(C(C)C)OC3)cc(OC)c1OC	-0.132	-0.106	-0.471	-0.212 (inactive)	0.367	-0.034	0.0831	0.499	0.164	0.679	-0.0207	-2.14	0.131	-0.358	-0.182	-0.156	0.0796	-0.158	-0.214	-0.044
COc1cccc([C@@H]2[C@@H](C)CC[C@H]3C(=O)N(C)[C@@H](C(C)C)C(=O)N23)c1	0.516	-0.22	-0.532	0.223 (inactive)	0.266	0.649	0.418	0.472	0.782	0.428	0.148	0.512	0.375	-0.169	-0.562	-0.204	-0.0011	-0.141	1.11	0.0641
